Test results from PubChem BioAssay AID720597 (Broad Institute, 2013).
Entries with a potency or affinity are not part of this list. The source made the active and inactive calls.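 How the source made its calls: active means fitted half-maximal dose no more than twice the top valid tested dose, for compounds that lower signal; inconclusive means fit invalid, or curve flat with activity between -70 and -30; inactive means potency past limit, curve flat within ±30, or signal increasing.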

target: NAD-dependent protein deacylase sirtuin-5, mitochondrial (Homo sapiens) (UniProt Q9NXA8); assay: SIRT5 deacylase inhibitors, dose response, biochemical, fluorescence imaging, cherry-pick, set 6 (AID 720597); conditions: Purified SirT5, succinyl-peptide-AMC/trypsin fluorescence; series mostly up to 15 µM;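 further: lower AMC signal can also come from blocking the trypsin step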
Sequence (Q9NXA8 whole entry, looked up): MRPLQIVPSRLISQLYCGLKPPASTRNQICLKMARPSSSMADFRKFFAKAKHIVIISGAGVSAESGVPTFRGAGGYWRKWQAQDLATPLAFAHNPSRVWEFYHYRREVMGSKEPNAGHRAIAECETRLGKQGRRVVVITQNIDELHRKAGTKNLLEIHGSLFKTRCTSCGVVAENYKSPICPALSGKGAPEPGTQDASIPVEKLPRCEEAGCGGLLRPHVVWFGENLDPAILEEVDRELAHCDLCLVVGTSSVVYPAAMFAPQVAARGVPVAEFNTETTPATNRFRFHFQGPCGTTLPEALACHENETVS

outcome, inactive:
C[C@@H]1CN([C@@H](C)CO)C(=O)c2c(c3ccccc3n2C)-c2ccccc2CO[C@@H]1CN(C)Cc1cccc(O)c1
C[C@@H]1CN([C@@H](C)CO)C(=O)c2cc(NS(C)(=O)=O)ccc2O[C@@H](C)CCCCO[C@@H]1CN(C)C
C[C@@H]1CCCCO[C@@H](CN(C)Cc2ccc(Cl)c(Cl)c2)[C@@H](C)CN([C@H](C)CO)C(=O)c2cc(NC(=O)CCCCCC(=O)Nc3ccccc3N)ccc2O1
C[C@H](O)C#Cc1ccc2c(c1)O[C@H](CN(C)Cc1ccc(-c3ccccc3)cc1)[C@H](C)CN([C@@H](C)CO)S2(=O)=O
C[C@H]1CN([C@@H](C)CO)S(=O)(=O)c2ccc(-c3cccc(F)c3)cc2O[C@H]1CN(C)S(=O)(=O)c1ccc(F)cc1
COc1ccc(S(=O)(=O)Nc2ccc3c(c2)CC(=O)N([C@@H](C)CO)C[C@H](C)[C@H](CN(C)Cc2ccc(Oc4ccccc4)cc2)O3)cc1
C[C@H](CO)N1C[C@H](C)[C@H](CN(C)S(=O)(=O)c2ccc(Cl)cc2)OCc2ccccc2-c2c(n(C)c3ccccc23)C1=O
C[C@@H]1CN([C@H](C)CO)S(=O)(=O)c2ccc(C#Cc3ccc(F)cc3)cc2O[C@@H]1CN(C)S(=O)(=O)c1ccc(F)cc1
COc1cccc(NC(=O)N2CC(=O)N3[C@@H](CO)[C@H](c4ccc(C#CCC5CCCC5)cc4)[C@@H]3C2)c1
C[C@H](CO)N1C[C@H](C)[C@H](CN(C)Cc2ccccc2)Oc2cc(/C=C/c3ccccc3)ccc2S1(=O)=O
COc1ccc(NC(=O)N(C)C[C@H]2Oc3cc(C#CCC(C)C)ccc3S(=O)(=O)N([C@@H](C)CO)C[C@H]2C)cc1
O=S(=O)(c1ccc(F)cc1)N1CCCCN2[C@@H](CO)[C@@H](c3ccc(C#CC4CCCC4)cc3)[C@@H]2C1
COCC(=O)Nc1ccc2c(c1)OC[C@H](C)N(CC1CC1)C[C@@H](C)[C@@H](OC)CN(C)C2=O
Cn1cnc(S(=O)(=O)N[C@H]2CC[C@@H](CC(=O)Nc3ccccc3)O[C@@H]2CO)c1
CO[C@H]1CN(C)C(=O)c2cccc(C#N)c2OC[C@H]2O[C@H](CC[C@@H]2OC)CCN(C)C(=O)[C@H]1C
O=C1CN(Cc2ccccc2)C[C@@H]2[C@H](c3ccc(-c4ccccc4)cc3)[C@H](CO)N12
CCOC(=O)N(C)C[C@H]1OCc2ccccc2-c2ccccc2C(=O)N([C@H](C)CO)C[C@@H]1C
O=C(NCC[C@@H]1CC[C@H](NS(=O)(=O)c2cccc(F)c2)[C@H](CO)O1)C1CCOCC1
Cc1noc(C)c1NC(=O)Nc1cccc2c1O[C@@H](CN(C)Cc1ccc(Oc3ccccc3)cc1)[C@H](C)CN([C@H](C)CO)C2=O
C[C@@H]1CN([C@@H](C)CO)S(=O)(=O)c2ccc(/C=C/c3ccccc3)cc2O[C@@H]1CN(C)C(=O)Nc1cc(F)ccc1F
C[C@H]1CN([C@@H](C)CO)C(=O)c2cc(NC(=O)Cn3cnnn3)ccc2O[C@@H]1CN(C)S(=O)(=O)c1ccc(F)cc1
CC(C)c1cn(CC[C@H]2CC[C@H](NS(=O)(=O)c3ccc(F)cc3)[C@@H](CO)O2)nn1
CNC[C@@H]1Oc2ccc(NC(=O)Nc3ccc(F)cc3)cc2CC(=O)N([C@H](C)CO)C[C@@H]1C
COc1ccc(NC(=O)N(C)C[C@@H]2Oc3cc(C#CCC(C)C)ccc3S(=O)(=O)N([C@@H](C)CO)C[C@H]2C)cc1
C[C@H](CO)N1C[C@H](C)[C@H](CN(C)Cc2cccc(C(F)(F)F)c2)Oc2ncc(C#Cc3ccccc3)cc2C1=O
C[C@H]1CN([C@@H](C)CO)C(=O)c2cc(C#Cc3cccc(F)c3)cnc2O[C@@H]1CN(C)CC1CCCC1
C[C@H]1CN([C@@H](C)CO)S(=O)(=O)c2ccc(/C=C/c3ccccc3)cc2O[C@@H]1CN(C)Cc1ccccc1
Cc1ccc(-c2cnc3c(c2)C(=O)N([C@@H](C)CO)C[C@H](C)[C@@H](CN(C)C(=O)c2cccnc2)O3)cc1
C[C@H]1CN([C@@H](C)CO)S(=O)(=O)c2ccc(C#CC3CC3)cc2O[C@@H]1CN(C)C(=O)Cc1ccncc1
C[C@H]1CN([C@@H](C)CO)S(=O)(=O)c2ccc(/C=C/c3ccccc3)cc2O[C@@H]1CN(C)C(=O)NC1CCCCC1
C[C@H](CO)N1C[C@H](C)[C@H](CN(C)Cc2ccc(Oc3ccccc3)cc2)Oc2ccc(NC(=O)Cc3ccccc3)cc2C1=O
COc1ccc(NC(=O)N(C)C[C@@H]2OCc3ccccc3-c3c(n(C)c4ccccc34)C(=O)N([C@@H](C)CO)C[C@@H]2C)cc1
Cc1ccc(S(=O)(=O)N(C)C[C@@H]2OCCCC[C@H](C)Oc3ccc(NS(=O)(=O)c4ccc(F)cc4)cc3C(=O)N([C@H](C)CO)C[C@@H]2C)cc1
C[C@@H](O)C#Cc1ccc([C@H]2[C@H](CO)N3CCCCN(CC4CC4)C[C@@H]23)cc1
C[C@@H]1CCCCO[C@H](CN(C)Cc2ccc(C(F)(F)F)cc2)[C@@H](C)CN([C@@H](C)CO)C(=O)c2cc(NS(=O)(=O)c3ccc(F)cc3)ccc2O1
COc1ccc(S(=O)(=O)N(C)C[C@@H]2OCCCC[C@H](C)Oc3ccc(NS(=O)(=O)c4ccc(F)cc4)cc3C(=O)N([C@@H](C)CO)C[C@@H]2C)cc1
CCN1[C@@H]2c3ccc(-c4ccccc4)c(=O)n3C[C@@H]2[C@@H](CO)[C@@H]1C(=O)NCc1ccccc1
CC(=O)N(C)C[C@H]1Oc2ncc(C#CCC3CCCC3)cc2C(=O)N([C@@H](C)CO)C[C@H]1C
C[C@@H]1CN([C@@H](C)CO)S(=O)(=O)c2ccc(C#Cc3cccc(F)c3)cc2O[C@@H]1CN(C)S(=O)(=O)c1ccccc1F
